# HCV inh = qHTS Assay for Inhibitors of Hepatitis C Virus (HCV); Huh7.5.1 HCVcc-Cre infection, luciferase reporter, 44 h; 3.4% of 340,000 active; Potency, µM (doses to about 41.8 µM), for the others: at the highest dose activity change, negative = inhibition, actives largely listed as inhibitors; active = well fitted inhibition curve with a large enough effect; inconclusive = small, poorly fitted or top-dose-only effect, or another doubt; inactive = no such curve, though single readings can be large or run the other way
#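 Cells seeded at 1,000/well and cultured 4 h, then compounds added followed by HCVcc-Cre virus (~0.5 moi). After 44 h further culture, luciferase substrate was added, plates held 15 min at room temperature, and luminescence read for 15 sec.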
# Vaccinia mCherry = qHTS for Stage-Specific Inhibitors of Vaccinia Orthopoxvirus: mCherry Reporter Primary qHTS; Vaccinia virus mCherry reporter infection, fluorescence; Potency, µM (highest dose often 36.5 µM), without a hit: at the top dose activity change, negative = inhibition, hits mostly inhibitors; 0.63% of 310,000 active; calls by dose curve; tested in A549 cells; also: nearly all actives have a fitted effect of over 35% in size
# Vaccinia Venus = qHTS for Stage-Specific Inhibitors of Vaccinia Orthopoxvirus: Venus Reporter Primary qHTS | Vaccinia virus Venus reporter expression, fluorescence | Potency, µM (doses to about 36.5 µM), for the others: at the top dose activity change, negative = inhibition, most hits filed as inhibitors | 0.46% of 330,000 active; calls by dose curve; tested in A549 cells; also: nearly all actives have a fitted effect of over 30% in size
# * hit, by the source's call; i = inactive; u = inconclusive; x = no result given; ! = repeats disagree; [ ] = remark or other dose. This is a sample that favours compounds with a hit; in the whole collection about 3.3% have one here. % is scaled to controls: 0 for no effect and ±100 for the full control effect; potency is read from the fitted curve at half-maximal effect.
SMILES,HCV inh,Vaccinia mCherry,Vaccinia Venus
CCn1c(C)c(C)c2cc(C(=O)NCCN3CCCCCC3)ccc21,12.6µM*,x,x
CCn1cc(C(=O)c2cccs2)c2ccccc21,u,-0.5%,-12.4%
CCn1c(C)c(C)c2cc(C(=O)NCCc3ccco3)ccc21,15.8µM*,x,x
CC(C)c1nnc(NC(=O)C2CCN(C(=O)Nc3ccc(Cl)cc3)CC2)s1,-20.1%,10.6%,-11.4%
C=C[C@@H]1c2cc(C)ccc2N(S(=O)(=O)c2ccc(C)cc2)[C@H](c2ccc(C(=O)OC)cc2)C1(C#N)C#N,x,i,-3.6%
NC(=S)N/N=C/c1ccccc1,2.2%,5.62µM*,u
Cc1ccc(NC(=O)CSc2nc(N)c3c4c(sc3n2)CSC(C)(C)C4)cc1,11.2µM*,-6.6%,u
CCc1ccc(-c2cn3c(n2)SCC3)cc1,6.0%,u,-18.7%
Cn1c(SCc2cccc(C#N)c2)nc2ccccc2c1=O,31.6µM*,i,-11.1%
CCC(=O)Nc1ccc(S(=O)(=O)N2CCOCC2)cc1,18.4%,i,-9.6%
COc1ccc(NS(=O)(=O)c2nnc(NC(=O)c3ccccc3F)s2)cc1,27.8%,u,-26.3%
Cc1cc(=O)[nH]c2ccc(O)cc12,x,-13.6%,-15.8%
O=C(CCNC(=O)C1CCN(S(=O)(=O)c2ccccc2)CC1)Nc1cccc(C(F)(F)F)c1,-8.0%,x,x
COc1ccc(CSCC(=O)N/N=C/c2ccc(OCC(=O)NCc3ccco3)cc2)cc1,u,x,-28.3%
CSc1nnc(C2CCN(CC(=O)Nc3ccccc3N3CCOCC3)CC2)n1C,21.0%,18.1%,-1.5%
O=C(N/N=C/c1ccccc1OCc1ccccc1Cl)c1cccnc1,-7.6%,i,1.0%
CCCCOc1ccc(Br)cc1CSC(=N)N,2µM*,-25.5%,-16.2%
COc1ccc(CN2Cc3cnnn3-c3ccccc3C2c2ccccc2)cc1 (stereo not given),1.26µM*,u,u
CCC1CCc2sc(C(=O)NCC(c3ccccc3OC)N3CCCC3)cc2C1 (stereo not given),7.08µM*,x,x
COc1ccc2nc3oc(C(=O)Nc4cccc(C(F)(F)F)c4)cc3cc2c1,x,-14.5%,-14.9%
O=C1CN(C(=O)COc2ccc(Cl)cc2)C(c2ccccc2)c2cc(Br)ccc2N1 (stereo not given),x,-6.2%,-11.3%
CC(=O)CCSc1nnc(-c2cccc(S(=O)(=O)N3CCOCC3)c2)o1,2.4%,-9.4%,-7.8%
CCc1nc2cc(C(=O)N(C)CC3CCCN(C)C3)cc(NC(=O)c3ccccc3OC)c2n1C (stereo not given),x,-10.4%,-8.4%
CS(=O)(=O)c1ncc(Cl)c(C(=O)N(Cc2ccc(Cl)cc2)Cc2ccco2)n1,x,u,15.8µM*
COC(=O)c1ccc(CN2CCCC(CCC(=O)NCc3ccc(C)o3)C2)cc1 (stereo not given),-9.9%,-10.5%,5.1%
SMILES,HCV inh,Vaccinia mCherry,Vaccinia Venus
NC(=S)N/N=C\c1c(OCc2ccccc2Cl)ccc2ccccc12,7.94µM*,u,u
Cn1c(N)c(C(=O)CCl)c(=O)n(Cc2ccccc2)c1=O,4.1%,-30.6%,u
O=C(NN=Cc1ccccc1)NN=Cc1ccccc1,-3.7%,-9.4%,5.2%
O=[N+]([O-])c1cccnc1Sc1ccc(Cl)cc1,2.8%,-22.1%,-6.1%
O=C(Nc1ccccc1N1CCOCC1)c1ccc([N+](=O)[O-])s1,11.2µM*,4.47µM*,7.94µM*
CCC1CCc2sc(C(=O)NCC3CCCO3)cc2C1 (stereo not given),-12.6%,x,x
CCn1c(C)c(C)c2cc(C(=O)NCCc3ccc(C)cc3)ccc21,x,-7.8%,-1.8%
CC1(C)CC(=O)C2=C(C1)N1C(=C(C#N)C2c2ccc(Cl)cc2)N=C(N)c2ccccc21 (stereo not given),8.91µM*,u,-26.8%
O=C(NCc1cccs1)c1ccc2c(c1)sc1nc(-c3ccccc3)cn12,x,-23.0%,-14.9%
COC(/C(=N/O)c1ccc(Cl)cc1)c1ccccc1 (stereo not given),-12.6%,u,u
O=C(Nc1ccc(Cc2ccncc2)cc1)c1ccc([N+](=O)[O-])o1,u,10µM*,u
CN(C)S(=O)(=O)c1ccc(Cl)c(NC(=O)CN2C(=O)NC3(CCc4ccccc43)C2=O)c1 (stereo not given),1.4%,x,x
CCN(CC)C(=O)C1=C(C)N(CCCOC)C(=O)C(CC(=O)NCCN2CCOCC2)C1 (stereo not given),x,i,-1.3%
NC(=S)N/N=C/c1ccc2c(c1)OCCO2,-21.7%,11.2µM*,10µM*
COC(=O)[C@@H]1CCCN1Cc1ccc2c(c1)CN(Cc1ccccc1F)CCO2,x,-9.6%,2.9%
COc1ccc(C2c3c(ncn(CCCN4CCOCC4)c3=N)Oc3ccc4ccccc4c32)cc1OC (stereo not given),22.4µM*,x,x
O=C(N/N=C/c1cccnc1)c1ccc([N+](=O)[O-])cc1,16.3%,-10.8%,-3.6%
O=[N+]([O-])c1ccc(NN=Cc2cccc([N+](=O)[O-])c2)cc1,u,u,-3.4%
O=C(N/N=C/c1ccc[nH]1)c1ccccc1[N+](=O)[O-],19.6%,-14.7%,-7.0%
CCC(COC)NC(=O)c1cnn(-c2ncc3c(n2)-c2ccccc2CC3)c1C (stereo not given),x,-20.2%,-12.1%
Cc1ccccc1NC(=O)CSc1nc(N)c2c3c(sc2n1)CSC(C)(C)C3,u,-20.9%,u
O=C(NC1CCCCCC1)c1ccc(CS(=O)(=O)Cc2ccccc2F)o1,-8.6%,x,x
CC(=O)c1ccc(Nc2nc3ccccc3nc2-n2nc(C)cc2C)cc1,x,u,-29.5%
CCOc1ccc(C(=O)Nc2nc(C)c(C(=O)OC)s2)cc1,17.8µM*,i,-13.0%
O=C(CNc1cccc([N+](=O)[O-])c1)N1CCN(S(=O)(=O)c2ccc(Cl)cc2)CC1,-22.4%,-10.1%,-25.7%
SMILES,HCV inh,Vaccinia mCherry,Vaccinia Venus
O=C(C[n+]1ccc2ccccc2c1)c1ccc(F)cc1,x,-10.1%,-27.9%
Cn1c(=O)c2c(nc(NCc3ccco3)n2C/C=C/c2ccccc2)n(C)c1=O,2.51µM*,x,u
Cc1csc(NC(=O)c2ccc(OCC3CCCO3)cc2)n1 (stereo not given),11.2µM*,-12.4%,-3.7%
COC(=O)c1ccc(NC(=O)CC2C(=O)N(c3ccccc3)C(=O)N2C2CCCC2)cc1 (stereo not given),x,-1.3%,-3.8%
CCc1c(C(=O)Nc2ccc(S(=O)(=O)N3CCOCC3)cc2)csc1C,10µM*,-6.9%,-13.8%
Cc1c(Cl)ccc2sc(N3CCN(C(=O)CCS(=O)(=O)c4ccc(F)cc4)CC3)nc12,x,-23.3%,u
COC(=O)c1sc(NC(=O)c2ccncc2)nc1C,22.3%,-13.0%,-3.8%
CCn1c(-c2ccccc2F)nc2cc(NC(C)=O)cc(C(=O)NCC3CCOCC3)c21,x,i,-12.5%
O=c1c(O)c(-c2ccccc2)oc2ccc3occc3c12,x,i,0.0%
CCCOc1ccc(-c2nnc(-c3ccco3)o2)cc1,7.4%,x,x
